# High-throughput results (PubChem BioAssay)
# HP1b binding inh = HTS for Inhibitors of HP1-beta Chromodomain Interactions with Methylated Histone Tails; AID 540317, 2011; hit rate 0.56% among 390,000; Chromobox protein homolog 1 (Homo sapiens), P83916; Potency, µM (titrated, usually from 114 µM), for inactives: top-dose activity change, negative = inhibition, usual class: inhibitors; AlphaScreen HP1-beta / biotin-H3K9me3 peptide binding; also: nearly all actives have a fitted effect of over 70% in size
#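 HP1-beta protein (50 nM final) preincubated 30 min at room temperature with biotinylated H3(1-18)K9me3 peptide (50 nM) in PBS pH 7.4, 0.01% Tween-20, then compound added for 30 min. AlphaScreen streptavidin donor/nickel chelate acceptor beads (10 ug/mL final), 30 min dark, luminescence read.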
# JMJD2A Tudor inh = qHTS Assay for Inhibitors of JMJD2A-Tudor Domain; AlphaScreen JMJD2A-Tudor / H3K4me3 peptide binding; AID 504339, 2011; Potency, µM (top dose mostly 114 µM), without a hit: top-dose activity change, negative = inhibition, most hits filed as inhibitors; Lysine-specific demethylase 4A (Homo sapiens), O75164; hit rate 4.4% among 390,000; also: % is scaled to controls: 0 for no effect and ±100 for the full control effect; nearly all actives have a fitted effect of over 50% in size
# Target sequence (O75164 whole entry, looked up, the tested form may be a part): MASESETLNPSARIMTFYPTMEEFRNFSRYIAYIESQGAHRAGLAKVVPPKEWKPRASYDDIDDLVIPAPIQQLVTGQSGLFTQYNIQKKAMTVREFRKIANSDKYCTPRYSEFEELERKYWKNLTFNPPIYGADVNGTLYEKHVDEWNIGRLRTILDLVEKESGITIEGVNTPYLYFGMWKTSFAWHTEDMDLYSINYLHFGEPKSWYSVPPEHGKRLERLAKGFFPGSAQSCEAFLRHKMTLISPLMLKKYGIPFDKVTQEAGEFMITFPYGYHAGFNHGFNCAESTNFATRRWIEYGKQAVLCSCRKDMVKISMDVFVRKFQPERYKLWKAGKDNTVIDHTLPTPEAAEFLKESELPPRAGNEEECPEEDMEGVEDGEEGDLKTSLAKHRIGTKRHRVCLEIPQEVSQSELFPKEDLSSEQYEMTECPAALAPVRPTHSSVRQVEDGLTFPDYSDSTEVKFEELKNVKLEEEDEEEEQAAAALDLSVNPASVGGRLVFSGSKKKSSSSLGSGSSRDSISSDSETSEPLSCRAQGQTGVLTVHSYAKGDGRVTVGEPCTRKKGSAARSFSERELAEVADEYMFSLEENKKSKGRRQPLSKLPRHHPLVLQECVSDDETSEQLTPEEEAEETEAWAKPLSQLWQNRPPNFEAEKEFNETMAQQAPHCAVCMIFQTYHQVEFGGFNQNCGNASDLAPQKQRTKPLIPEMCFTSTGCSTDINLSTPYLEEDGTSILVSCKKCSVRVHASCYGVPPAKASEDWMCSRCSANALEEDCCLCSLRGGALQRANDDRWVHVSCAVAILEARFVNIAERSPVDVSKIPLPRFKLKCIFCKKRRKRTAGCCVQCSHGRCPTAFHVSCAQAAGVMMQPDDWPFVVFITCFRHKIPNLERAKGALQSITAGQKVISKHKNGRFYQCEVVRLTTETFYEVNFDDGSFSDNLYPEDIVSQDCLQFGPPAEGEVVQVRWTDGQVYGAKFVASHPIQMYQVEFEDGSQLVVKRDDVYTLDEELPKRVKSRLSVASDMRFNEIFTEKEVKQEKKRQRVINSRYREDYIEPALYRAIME
# G9a inh = qHTS Assay for Inhibitors of Histone Lysine Methyltransferase G9a; G9a H3K9 monomethylation, AlphaScreen, 2 h; Potency, µM (doses to about 102 µM), inactives show at the highest dose activity, negative = inhibition, most hits filed as inhibitors; Histone-lysine N-methyltransferase EHMT2 (Homo sapiens), Q96KQ7; hit rate 8.8% among 350,000; also: % is scaled to controls: 0 for no effect and ±100 for the full control effect; nearly all actives have a fitted effect of over 75% in size
#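 Readings reflect AlphaScreen signal from monomethyl-H3K9 antibody detection. HMT at 20 nM; substrate b-H3K9 500 nM; cofactor SAM 20 uM; 2 h RT reaction; compounds tested as titrations in qHTS with 15 min preincubation.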
# BAZ2B inh = qHTS Assay for Inhibitors of BAZ2B; AlphaScreen BAZ2B-H3K14Ac peptide displacement; Potency, µM (top dose mostly 114 µM), for the others: at the top dose activity change, negative = inhibition, hits mostly inhibitors; hit rate 4.4% among 360,000; AID 504333, 2011; also: % is scaled to controls: 0 for no effect and ±100 for the full control effect; nearly all actives have a fitted effect of over 60% in size
#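 AlphaScreen displacement: compounds (up to 110uM) incubated 30 min at room temperature with a preformed 50 nM BAZ2B/50 nM biotinylated H3K14Ac peptide complex in PBS pH 7.4 with Tween-20. Donor and acceptor beads at 10 ug/mL final added, 20 min light-protected before reading.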
# GLS inhibitor = qHTS for Inhibitors of Glutaminase (GLS) | hit rate 0.21% among 410,000 | Potency, µM (doses to about 45.5 µM), without a hit: at the top dose activity change, negative = inhibition, actives largely listed as inhibitors | GLS enzymatic activity, qHTS titration | Glutaminase kidney isoform, mitochondrial (Homo sapiens), O94925; also: % is scaled to controls: 0 for no effect and ±100 for the full control effect
#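 Compounds were pin-transferred onto hKGA, after which L-glutamine (1 mM solution) and a detection mix of glutamate oxidase, HRP and Amplex Red were added. Initial and 30 min RT fluorescence reads were collected.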
# Starred values were filed as active, the others as inactive; ? = inconclusive; . = no result shown; [ ] = dose if it differs, or a comment. Hits are enriched below; roughly 10% of the tested compounds scored in any of these assays. Calls follow the shape of the dose curve; as a rule, active = well fitted curve in the direction sought with a large enough effect; inconclusive = small, poorly fitted or top-dose-only effect, or another doubt; inactive = no such curve, though single readings can be large; an effect the other way counts as inactive or inconclusive. Potency is read from the fitted curve at half-maximal effect.
SMILES,HP1b binding inh,JMJD2A Tudor inh,G9a inh,BAZ2B inh,GLS inhibitor
COc1cc(OC)c(OC)cc1CN1CCN(S(=O)(=O)c2ccc(NC(C)=O)cc2)CC1,?,1µM*,.,50.1µM*,-13.3%
O=C(CN1CCC(C(=O)c2cccc(Cl)c2)CC1)Nc1ccc(C(=O)O)cc1,24.6%,-18.2%,-31.2%,-15.4%,-1.1%
Cc1cccc(N2CCN(C(c3ccc(F)cc3)c3nnc(-c4ccccc4)o3)CC2)c1C (stereo unspecified),4.5%,?,?,50.1µM*,-2.4%
N=c1sccn1CC(=O)Nc1cc(Cl)ccc1[N+](=O)[O-],-9.8%,-22.7%,5.4%,-19.2%,0.3%
Cc1ccc(Nc2c(-c3cccc(Cl)c3)nc3cccc(C)n23)cc1,-36.8%,?,?,?,1.2%
Cc1cc(Cl)c2ccccc2n1,41.8%,0.3%,-7.9%[59 µM],4.2%,4.0%
O=C(O)CCCCCNC(=O)c1ccc(Br)cc1,40.1%,-16.0%[57.1 µM],50.1µM*,?,-11.7%
Cc1ccc(O)c(NC(=O)c2ccco2)c1,22.8%,-12.0%,11.9%[59 µM],10.7%,41.4%
CN(C)c1ccc(/C=C2\CCCCC2=O)cc1,-9.2%,?,50.1µM*,?,21.1%
CC1CC(C)CN(CCCn2c(=S)[nH]c3ccccc3c2=O)C1 (stereo unspecified),49.9%,-15.1%,79.4µM*,0.7%,-4.2%
O=c1ccc2ccc(O)c(O)c2o1,.,.,0.844µM*,.,.
O=C(CN1CCN(Cc2ccc3c(c2)OCO3)CC1)N1CCc2[nH]c3ccc(F)cc3c2C1,-24.8%,?,?,?,-3.8%
CSc1sc(C)cc1C1C(C#N)=C(N)N(c2cccnc2)C2=C1C(=O)CC(C)(C)C2 (stereo unspecified),39.8%,-6.6%,?,-5.2%,1.0%
CCn1c(-c2ccccc2)csc1=Nc1ccc(O)cc1,?,31.6µM*,3.55µM*,20µM*,6.8%
Cn1cnnc1Sc1ccc(/C=C(\CCC(=O)O)c2nc3ccccc3s2)cc1[N+](=O)[O-],-1.0%,-13.1%,?,?,-14.3%
COc1ccc(C(=O)Nc2nc3c(s2)CCc2cc(OC)ccc2-3)cc1,-11.6%,-27.9%,6.31µM*,-22.0%,-3.4%
COc1cc(C2Nc3cccc4cccc(c34)N2)cc(OC)c1OC(C)=O,?,?,12.6µM*,?,2.5%
OC1=C(O)c2nc3cc(F)ccc3nc21,17.1%,-12.4%,39.8µM*,-12.3%,28.7%
C#CCOCCOCCOCCNc1nc(N2CCN(C(=O)CCCCCCCCCCNC(=O)[C@@H](CCC(=O)O)n3cc(CCCCCN)nn3)CC2)nc(N2CCN(C(=O)CCCCCCCCCCNC(=O)[C@@H](CCC(=O)O)n3cc(CCCCCN)nn3)CC2)n1,36.2%,-31.2%,0.3%[2.33 µM],?,1.1%
O=c1c2cn[nH]c2[nH]c(=S)n1-c1ccccc1,4.6%,79.4µM*,8.91µM*,-3.8%,8.1%
COc1ccc(CC(=O)OCc2cc3ccccc3[nH]c2=O)cc1,38.4%,-12.2%,-2.8%[59 µM],5.7%,1.4%
COc1ccc(-c2nc(-c3cccnc3)no2)cc1,63.1%,-18.1%,15.2%,-0.9%,2.2%
CCS(=O)(=O)n1nc(-c2ccc(Cl)cc2)nc1SCc1ccccc1,70.5%,39.8µM*,7.08µM*,36.4%,15.0%
COc1ccc(Cl)cc1NC(=O)C(C)n1nnc2sc3c(c2c1=O)CCCC3 (stereo unspecified),9.0%,-32.7%,14.1µM*,-18.6%,-0.6%
Cc1nn(-c2ccc(N3CCCC3)nn2)c(C)c1CCC(=O)NCc1ccc(F)cc1,75.4%,-8.3%,0.0%[59 µM],79.4µM*,2.8%
SMILES,HP1b binding inh,JMJD2A Tudor inh,G9a inh,BAZ2B inh,GLS inhibitor
O=C(O)c1cccc(N2C(=O)C3C4C=CC(C4=C(c4ccccc4)c4ccccc4)C3C2=O)c1 (stereo unspecified),-24.9%,-1.5%[11.4 µM],28.2µM*,56.2µM*,17.1%
CCCn1c(=N)n(CC(=O)c2ccco2)c2ccccc21,25.7%,-5.8%,.,-35.6%,24.4%
CN1CCN(C(=O)CSc2nc(-c3cccs3)cc(-c3cccs3)c2C#N)CC1,19.7%,-13.5%,39.8µM*,3.3%,5.2%
C=CCOc1ccc(CN(C)CC(=O)Nc2ccc3c(c2)CCC3)cc1,-20.0%,14.1µM*,14.1µM*,50.1µM*,-6.6%
CN(C1CCCCC1)S(=O)(=O)c1ccc(C(=O)O)cc1,28.6%,-2.7%,-11.3%,0.9%,6.6%
Cc1onc(-c2c(F)cccc2Cl)c1C(=O)N1C=CC(C(F)(F)Cl)=NCC1,7.8%,-20.9%,54.1%[59 µM],-3.9%,3.8%
CCCCCc1cc(=O)oc2c(C(CCN3CCCC(C)C3)c3ccc(N(C)C)cc3)c(OC)cc(OC)c12 (stereo unspecified),25.1µM*,25.1µM*,-7.8%[12.7 µM],11.2µM*,5.7%
O=C(N/N=C/c1cccc2ccccc12)c1cc(C2CC2)[nH]n1,35.9%,-13.0%,12.5%,-20.4%[57.1 µM],0.5%
CC(C)(C)c1ccc(OCCNC(=S)Nc2ccccc2)cc1,26.5%,-15.8%,56.8%[12.7 µM],-11.3%,-13.2%
Cc1ccc(NC(=O)c2ncn(CCCN3CCN(Cc4cccc5ccccc45)CC3)n2)cc1C,?,50.1µM*,.,.,7.6%
CCOC(=O)c1sc(=S)n(-c2ccccc2OC)c1N,?,?,?,?,-11.0%
CCOC(=O)COc1nc(N(C)C)nc(N(C)C)n1,15.3%,-10.0%,2.5%,3.4%,5.0%
CC1C(=O)NN=C1C(=O)N/N=C\c1ccc(O)cc1O (stereo unspecified),16.2%,39.8µM*,4.5%[59 µM],11.2µM*,19.2%
Cc1conc1NC(c1cccs1)c1ccc2cccnc2c1O (stereo unspecified),.,.,28.0%[2.33 µM],25.1µM*,.
Cc1ccc(-c2cc(C(=O)O)c3cc(Br)ccc3n2)o1,-24.8%,25.1µM*,1.26µM*,56.2µM*,-13.1%
COc1ccc(C2C(C(=O)/C=C/c3ccco3)=C(O)C(=O)N2CCN2CCOCC2)cc1OC (stereo unspecified),20.5%,-18.6%,50.1µM*,.,?
Cc1cc(C)n2nc(SC(C)C(=O)NCc3ccco3)nc2n1 (stereo unspecified),26.6%,-2.5%,56.2µM*,?,8.6%
